About 83,000 compounds went through this panel and 20% of them were active in at least one assay; those are over-represented in the sample as a whole.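 Step 1: grow cells in 96-well plates. Step 2: add test compound at a single concentration. Step 3: incubate 48 h. Step 4: record percent growth.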 Unmarked numbers belong to inactive results. Active and inactive are the calls of the source. The calls were made as follows: active = growth percent below 10; inactive = the rest.

Holding throughout (experiment): NCI-60 one-dose screen, 48 h (100 = growth as untreated, 0 = no growth, -100 = all killed)
Common to all, as to settings: 10 µM

In experiment [1] the test system is DU-145 prostate.
Experiment [2] has as its system K-562 leukemia.
Experiment [3] has as its system MDA-MB-231 breast.
The subject of experiment [4] is RXF 393 renal.
The subject of experiment [5] is SF-268 CNS.
Experiment [6] concerns SF-295 CNS.
Experiment [7] deals with SF-539 CNS.
Experiment [8] has as its system UACC-257 melanoma.
Experiment [9] concerns M14 melanoma.
For experiment [10], the system named is HCT-15 colon.
Experiment [11] has as its system HT29 colon.
Experiment [12] concerns SNB-75 CNS.
Experiment [13] relates to SNB-19 CNS.
Experiment [14] has as its system U251 CNS.
Experiment [15] has as its system PC-3 prostate.
In experiment [16] the test system is SK-MEL-5 melanoma.
Experiment [17] relates to UACC-62 melanoma.
Experiment [18] deals with LOX IMVI melanoma.
The subject of experiment [19] is SK-MEL-28 melanoma.
In experiment [20] the test system is MALME-3M melanoma.

Turning to `CCN1CCOC1C(C)C` (stereo unspecified), the growth in [1] was 110%; in experiment [2] it was 90.3%; in experiment [3], 99.2%; in [4], 109%; in [5], 102%; in [6] it was 105%. Moreover, the growth was 95% in experiment [7]; 104% in experiment [8]; 93.7% in experiment [9]; 105% in experiment [10]; 99.3% in experiment [11]; 99.8% in [12]. In addition, the growth was 113% in [13]; 102% in experiment [14]; 93.4% in experiment [15]; 106% in [16]; 105% in experiment [17]; 102% in experiment [18]. For the same compound, the growth in experiment [19] is 108%.

In the case of `CCN(CC)CCCOC(=O)Nc1ccccc1Cl`, the growth in experiment [1] is 105%; in experiment [2], 99.6%; in [3], 110%; in experiment [4], 109%; in [5] it was 111%; in experiment [6], 113%. Also, the growth in experiment [7] is 94.7%; in experiment [8], 111%; in experiment [9], 107%; in [10] it was 111%; in experiment [11], 103%; in [12], 120%. For the same compound, the growth in experiment [13] is 104%; in [14], 107%; in experiment [15], 96.1%; in experiment [16], 105%; in experiment [17] it was 109%; in experiment [18], 97.6%. Besides, the growth in experiment [19] is 116%.

In the case of `Oc1[nH]c2ccccc2c1/C=c1/cc2c(c(-c3ccc(C(F)(F)F)cc3)n1)=Nc1ccccc1-2`, the growth in experiment [1] was 62.5%; in experiment [2], 22.8%; in experiment [3] it was 45.6%; in experiment [4], 56.1%; in [5] it was 79.1%; in experiment [6] it was 37%. The growth in experiment [7] is 83.5%; in experiment [8] it was 82.4%; in experiment [9], 33.5%; in experiment [10], 49.4%; in [11], 20.2%; in experiment [12] it was 63.4%. Further, the growth in experiment [13] was 82.7%; in experiment [14] it was 60.1%; in experiment [15], 34.9%; in [16], 57.2%; in experiment [17], 77%; in experiment [18] it was 60.5%. In addition, the growth in [19] was 52.8%.

For the compound `O=[N+]([O-])c1ccc2c(c1)Cc1cc(I)ccc1-2`, the growth is 116% in [1]; 95.6% in experiment [2]; 102% in [3]; 101% in experiment [4]; 103% in [5]; 82.5% in [6]. The growth in experiment [7] was 116%; in experiment [8], 108%; in [9] it was 101%; in experiment [10], 108%; in [11], 91.6%; in experiment [12], 106%. The growth is 109% in experiment [13]; 96% in experiment [14]; 101% in experiment [15]; 97.1% in experiment [16]; 108% in experiment [17]; 116% in experiment [18]. The growth in experiment [19] is 111%.

Take `O=C(c1ccccc1)C(Sc1ccccc1)c1ccccc1` (stereo unspecified): the growth was 29.7% in experiment [1]; 84.5% in experiment [2]; 89.2% in [3]; 80.7% in [4]; 92.6% in [5]; 113% in experiment [6]. The growth in experiment [7] is 99.5%; in experiment [8] it was 98.8%; in [9] it was 94.5%; in experiment [10] it was 60.7%; in experiment [11], 45.6%; in experiment [12], 101%. Besides, the growth was 110% in experiment [13]; 79.4% in experiment [14]; 73% in experiment [15]; 108% in [16]; 83.5% in [17]; 74.5% in experiment [18]. Also, in [19], the growth was 94.1%.

As for `Oc1ccc(/C=N\Nc2ccccn2)c(O)c1`, the growth is 11.1% in experiment [1]; 24.3% in experiment [2]; 37.8% in experiment [3]; 28.5% in experiment [4]; 16.4% in experiment [5]; -4.28% (active) in experiment [6]. For the same compound, the growth in experiment [7] was -0.82% (active); in [8], 30.3%; in experiment [9], -36.2% (active); in experiment [10] it was 32.7%; in [11], 51.6%; in experiment [12] it was 9.86% (active). In addition, the growth in [13] was 29.4%; in [14], 26.5%; in experiment [15] it was 61.3%; in [16], 39.4%; in experiment [17] it was 7.44% (active); in [18], -6.3% (active). The growth in experiment [19] is 64.5%.

Consider `COc1cc(-c2nc(-c3nnc(-c4cccnc4)o3)c3ccccn23)cc(OC)c1OC`, for which the growth is 114% in experiment [1]; 95.4% in experiment [2]; 97.7% in [3]; 115% in [4]; 95.7% in [5]; 79.5% in experiment [6]. Also, the growth in experiment [7] was 107%; in experiment [8], 104%; in experiment [9], 110%; in experiment [10], 111%; in experiment [11], 97.4%; in experiment [12], 96.7%. Besides, the growth in [13] was 102%; in experiment [14], 95%; in experiment [15], 101%; in experiment [16] it was 90.7%; in experiment [17] it was 106%; in experiment [18], 97.3%. In addition, in experiment [19], the growth was 121%.

With `CS(=O)(=O)Nc1ccc([N+](=O)[O-])cc1Oc1ccccc1`, the growth in experiment [1] is 100%; in experiment [2] it was 78%; in [20], 92.4%; in experiment [3], 118%; in experiment [5], 98.4%; in [6] it was 84.2%. Moreover, the growth is 104% in experiment [7]; 94.7% in experiment [8]; 105% in [9]; 99.9% in experiment [11]; 110% in experiment [12]; 104% in experiment [13]. Moreover, the growth in [14] is 90.4%; in [15], 95.4%; in [16], 84.2%; in experiment [17] it was 89.8%; in experiment [18], 88.2%; in experiment [19], 118%.
